Screening results from PubChem.
Only some compounds are listed: those with a hit (about 2.4% of all), similar ones and a draw of the others.
WRN helicase inh: inhibitors of human WRN helicase; WRN helicase unwinding, fluorescent forked duplex, kinetic; Q14191; Potency, µM (highest dose often 114 µM), for the others: top-dose activity change, negative = inhibition, most hits filed as inhibitors; actives 0.46% (n = 360,000); note: % is set by controls: 0 for no effect and ±100 for the full control effect; nearly all actives have a fitted effect of over 55% in size
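Fluorescence dequenching readout, ex 525 nm/em 598 nm, kinetic mode: forked duplex DNA (100 nM final) with adjacent fluorophore and quencher unwound by WRN (20 nM final) with 2 mM ATP. Compound preincubation 15 min, room temperature.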
Pol kappa inh: DNA polymerase kappa (human) inhibition | Q9UBT6 | purified Pol kappa, fluorescent DNA synthesis assay, 10 min | Potency, µM (doses to about 107 µM), without a hit: at the highest dose activity, negative = inhibition, actives largely listed as inhibitors | actives 0.53% (n = 400,000) | AID 588579; note: % is set by controls: 0 for no effect and ±100 for the full control effect
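Pol kappa 10 nM + cpd, 15 min RT; start w/ substrate 50 nM final; fluorescence kinetic read, 0 and 10 min. Neg ctrl: buffer, no enzyme.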
FEN1 inhibitor: inhibitors of human flap endonuclease 1; Recombinant FEN1 flap cleavage, fluorescence, 15 min; P39748; Potency, µM (highest dose often 114 µM), for inactives: at the highest dose activity change, negative = inhibition, hits mostly inhibitors; actives 0.35% (n = 390,000); note: % is set by controls: 0 for no effect and ±100 for the full control effect; nearly all actives have a fitted effect of over 65% in size
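Potency values derive from four-parameter Hill fits of normalized qHTS data. The reaction used 10 nM FEN1 preincubated 15 min at room temperature with compound, then 50 nM DNA substrate, read at 0 and 15 min.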
POLI inh: inhibitors of human DNA polymerase iota; Q9UNA4; Pol iota fluorescent replication assay, 10 min; Potency, µM (highest dose often 115 µM), for inactives: at the highest dose activity, negative = inhibition, usual class: inhibitors; actives 1% (n = 390,000); AID 588590
Target sequence (Q9UNA4 whole entry, looked up): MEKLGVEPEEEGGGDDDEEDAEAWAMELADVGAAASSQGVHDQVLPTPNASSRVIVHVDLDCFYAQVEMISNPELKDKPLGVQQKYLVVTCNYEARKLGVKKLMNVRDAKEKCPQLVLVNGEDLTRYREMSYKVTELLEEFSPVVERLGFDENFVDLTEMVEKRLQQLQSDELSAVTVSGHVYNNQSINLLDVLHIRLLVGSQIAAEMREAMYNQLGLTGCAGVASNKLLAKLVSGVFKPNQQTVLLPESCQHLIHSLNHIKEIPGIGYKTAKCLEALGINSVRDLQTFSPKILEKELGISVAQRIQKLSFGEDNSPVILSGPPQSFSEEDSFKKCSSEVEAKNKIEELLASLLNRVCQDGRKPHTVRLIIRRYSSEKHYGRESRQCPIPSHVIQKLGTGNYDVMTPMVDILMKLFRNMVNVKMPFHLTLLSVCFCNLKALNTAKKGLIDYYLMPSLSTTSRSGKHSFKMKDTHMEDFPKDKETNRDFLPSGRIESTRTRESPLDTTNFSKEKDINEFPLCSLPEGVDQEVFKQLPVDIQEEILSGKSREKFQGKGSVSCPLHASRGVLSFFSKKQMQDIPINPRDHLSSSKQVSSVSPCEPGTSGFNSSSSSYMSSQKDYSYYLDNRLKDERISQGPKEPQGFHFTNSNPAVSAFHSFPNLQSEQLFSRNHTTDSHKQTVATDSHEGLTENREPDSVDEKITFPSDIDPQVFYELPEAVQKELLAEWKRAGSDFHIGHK
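Fluorescent replication assay read twice, at 0 min and 10 min after adding 50 nM (final) substrate. Enzyme (10 nM) and compounds were first incubated 15 min at room temperature; enzyme-free buffer wells were negative controls.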
POLH inh: blocks human DNA polymerase eta activity | recombinant Pol eta, fluorescent DNA replication assay | actives 1.2% (n = 390,000) | Q9Y253 | Potency, µM (series often up to 114 µM), inactives show top-dose activity change, negative = inhibition, actives largely listed as inhibitors; note: % is set by controls: 0 for no effect and ±100 for the full control effect
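Fluorescent replication assay: 50 nM final substrate added after a 15 min room-temperature compound preincubation with 10 nM enzyme. Signal taken at 0 min and again at 10 min.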
Pol beta inh: blocks human DNA polymerase beta activity; P06746; Pol beta primer extension/strand displacement, fluorescence kinetic; Potency, µM (series often up to 114 µM), for inactives: top-dose activity change, negative = inhibition, hits mostly inhibitors; actives 1.3% (n = 340,000); AID 485314; note: % is set by controls: 0 for no effect and ±100 for the full control effect
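10 nM enzyme + cpd, 15 min RT; start with substrate 50 nM final; read 0 min and after 10 min RT. Corrected, normalized data; 4-parameter Hill curve fit.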
Starred values were filed as active, the others as inactive; [ ] = dose if it differs, or a comment. Calls come from the whole dose curve; as a rule, active = well fitted curve in the direction sought with a large enough effect; inconclusive = small, poorly fitted or top-dose-only effect, or another doubt; inactive = no such curve, though single readings can be large; an effect the other way counts as inactive or inconclusive. Potency is the fitted concentration of half-maximal effect.

For COC1=CC(=O)O[C@H](/C=C/c2ccc3c(c2)OCO3)C1 the results were Pol kappa inh 13%[60.1 µM].
Screening CCN(CC)C(=O)c1ccc(NC(=O)c2cccc(C(F)(F)F)c2)cc1 returned WRN helicase inh 0%, Pol kappa inh -11%, FEN1 inhibitor 11%, POLI inh 28%, POLH inh 2% and Pol beta inh 15%.
C/C1=C\[C@@H](C)C/C=C/[C@H]2[C@@H]3O[C@]3(C)[C@@H](C)[C@H]3[C@H](Cc4c[nH]c5ccccc45)NC(=O)[C@]32C(=O)/C=C/C(=O)[C@@H]1O was read as WRN helicase inh -4%, Pol kappa inh inconclusive, FEN1 inhibitor -2%, POLI inh inconclusive, POLH inh inconclusive and Pol beta inh 22µM*.
For COC(=O)C1=Nc2ccccc2/C1=C\c1c(O)n(-c2ccc(Br)cc2)c(=O)[nH]c1=O the results were WRN helicase inh 50µM*, Pol kappa inh -10%, FEN1 inhibitor -14%, POLI inh -6%, POLH inh 35µM* and Pol beta inh inconclusive.
`CCOc1ccc(-n2c(/C=C/c3ccccc3)nc3ccccc3c2=O)cc1` gave Pol kappa inh -9%[60.1 µM], FEN1 inhibitor 10%, POLI inh 5%, POLH inh -13% and Pol beta inh 0%.
For O=C1CCC2(O)C3Cc4ccc(O)c5c4C2(CCN3Cc2ccoc2)C1O5 (centres undefined) the results were WRN helicase inh -21% and POLH inh 28µM*.
`CC(=O)O[C@H]1C[C@H](O[C@H]2[C@@H](O)CC(O[C@H]3[C@@H](O)C[C@H](O[C@H]4CC[C@@]5(C)[C@H](CC[C@@H]6[C@@H]5CC[C@]5(C)[C@@H](C7=CC(=O)OC7)CC[C@]65O)C4)O[C@@H]3C)O[C@@H]2C)O[C@H](C)[C@H]1O[C@@H]1O[C@H](CO)[C@@H](O)[C@H](O)[C@H]1O` (some centres undefined) gave Pol kappa inh 5%[19.4 µM].
`COc1ccc(NC(=O)N2CCC3(CC2)CCN(C(=O)Oc2ccccc2)CC3)cc1` gave Pol kappa inh -8%[60.1 µM].
`CCCCNC(=O)c1c(N)n(CCCOC)c2nc3ccccc3nc12` gave WRN helicase inh -8%, Pol kappa inh -18%, FEN1 inhibitor inconclusive, POLI inh 2.5µM*, POLH inh -7% and Pol beta inh 18%.
COc1ccccc1N1C(=O)NC(=O)/C(=C/c2ccc3c4c(cccc24)CC3)C1=O was read as WRN helicase inh inconclusive, Pol kappa inh -7%, FEN1 inhibitor 10%, POLI inh 2%, POLH inh inconclusive and Pol beta inh -27%[57.1 µM].
Screening O=C(O)Cn1cc(/C=C2\C(=O)NC(=O)N(c3ccc(Cl)cc3)C2=O)c2ccccc21 returned WRN helicase inh inconclusive, Pol kappa inh -10%, FEN1 inhibitor inconclusive, POLI inh inconclusive, POLH inh inconclusive and Pol beta inh 2%.
Screening Oc1ccccc1O returned WRN helicase inh 1%[11.6 µM], Pol kappa inh 50µM*, FEN1 inhibitor -4%, POLI inh 79µM*, POLH inh inconclusive and Pol beta inh 40µM*.
O=C1NC(=O)C(=Cc2ccc(Sc3ccccc3)o2)C(=O)N1 was read as WRN helicase inh 11µM*, Pol kappa inh -3%, FEN1 inhibitor inconclusive, POLI inh inconclusive, POLH inh inconclusive and Pol beta inh 17%.
`O=[N+]([O-])c1ccc(N2CCCC2)c(F)c1Br` gave WRN helicase inh 3%, Pol kappa inh -4%, FEN1 inhibitor -2%, POLI inh inconclusive, POLH inh -14% and Pol beta inh 42%.
Cc1ccc(Cl)cc1NC(=O)N(Cc1ccc2c(c1)OCO2)C1CCN(Cc2ccccc2)CC1 was read as Pol kappa inh -5%, FEN1 inhibitor -14%, POLI inh -5%, POLH inh -12% and Pol beta inh 30%.
Cc1cc(Oc2cc(NN3CCCCC3)c([N+](=O)[O-])cc2[N+](=O)[O-])ccc1[N+](=O)[O-] was read as WRN helicase inh -14%, Pol kappa inh -21%, FEN1 inhibitor -3%, POLI inh inconclusive, POLH inh -11% and Pol beta inh 40µM*.
O=C1NC(=O)C(=Cc2ccc(-c3ccc(Cl)cc3)o2)C(=O)N1 was read as WRN helicase inh -23%, Pol kappa inh -4%, FEN1 inhibitor 18µM*, POLI inh 11µM*, POLH inh 79µM* and Pol beta inh 43%.
Screening CCCCCn1c(NC(=O)c2ccco2)c(C(=O)OCC)c2nc3ccccc3nc21 returned WRN helicase inh inconclusive, Pol kappa inh -18%, FEN1 inhibitor -7%, POLI inh 1.4µM*, POLH inh 22µM* and Pol beta inh -8%.
`O=S(=O)(O)c1cc(N=C=S)ccc1/C=C/c1ccc(N=C=S)cc1S(=O)(=O)O` gave Pol kappa inh 35µM*.
Screening CCC(Oc1ccc(Cl)cc1)C(=O)OC1CC2CCC(C1)N2C (centres undefined) returned Pol kappa inh 8%[19.4 µM].
Screening Oc1ccc2c(c1)[C@@]13CCCCC1[C@@H](C2)N(CC1CCC1)CC3 (some centres undefined) returned Pol kappa inh 8%[60.1 µM].
Screening Cc1cc(C=C2C(=O)N(C)C(=S)N(C)C2=O)c(C)n1-c1ccncc1 returned WRN helicase inh inconclusive, Pol kappa inh -37%, FEN1 inhibitor inconclusive, POLI inh -95%, POLH inh 35µM* and Pol beta inh inconclusive.
For OC[C@@H](O)[C@H]1O[C@@H]2OC(C(Cl)(Cl)Cl)O[C@H]2[C@H]1O (some centres undefined) the results were Pol kappa inh -5%[19.4 µM].
For Cc1cccc(Cn2cccc(C(=O)Nc3nnc(C)s3)c2=O)c1 the results were Pol kappa inh -8%[60.1 µM], FEN1 inhibitor 4%, POLI inh -9%, POLH inh 4% and Pol beta inh -22%.
Screening CCN(CC)c1ccc(C=C2C(=O)NC(=S)NC2=O)cc1 returned WRN helicase inh -17%, Pol kappa inh 7%, FEN1 inhibitor inconclusive, POLI inh 13%, POLH inh -7% and Pol beta inh 2%.
For C=CCn1c(O)c(/C=C2/C=CC=N2)c(=O)[nH]c1=O the results were WRN helicase inh -4%[11.6 µM], Pol kappa inh -19%, FEN1 inhibitor -15%, POLI inh 20µM*, POLH inh inconclusive and Pol beta inh 19%.
For O=C1NC(=S)N(c2ccc(F)cc2)C(=O)/C1=C/c1ccco1 the results were Pol beta inh 0.56µM*.
For Cc1ccc(/C=C2\C(=O)NC(=S)N(c3ccc(F)cc3)C2=O)s1 the results were WRN helicase inh 50µM*, Pol kappa inh -20%, FEN1 inhibitor 3%, POLI inh inconclusive, POLH inh inconclusive and Pol beta inh inconclusive.
Screening CCC(CC)c1nnc(NC(=O)CC(C)c2ccccc2)s1 (centres undefined) returned WRN helicase inh 0%, Pol kappa inh -2%, FEN1 inhibitor 0%, POLI inh 41%, POLH inh -20% and Pol beta inh 123%.
For CCOC(=O)c1c(-n2c(C)cc(C=C3C(=O)NC(=S)NC3=O)c2C)sc2c1CCCC2 the results were WRN helicase inh 56µM*, Pol kappa inh inconclusive, FEN1 inhibitor inconclusive, POLI inh inconclusive, POLH inh 28µM* and Pol beta inh 22µM*.
